Laboratory results taken from PubChem BioAssay AID1347074 (Center for Chemical Genomics, University of Michigan, 2019).
Among all 47,000 compounds or so, about 2,800 (6%) were called active. Shown is part of a subset that was picked to be rich in actives. Values without a mark were called inactive. Cut-off read from the data, not from the text of the source: active = z-score above about 3 (passing the limit was not always enough); inactive = the rest.

target: Endoribonuclease Dicer (Homo sapiens) (UniProt Q9UPY3); assay: Dicer cleavage of pre-miR-21 blockers – biochemical, cat-ELCCA, chemiluminescence, primary screen (AID 1347074); conditions: cat-ELCCA pre-miR-21 Dicer processing, at 25 µM, hits give high values;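 note: plate controls were vehicle for no effect and no enzyme for full effect; higher signal means more uncleaved substrate so more Dicer inhibition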
Sequence (Q9UPY3 whole entry, looked up): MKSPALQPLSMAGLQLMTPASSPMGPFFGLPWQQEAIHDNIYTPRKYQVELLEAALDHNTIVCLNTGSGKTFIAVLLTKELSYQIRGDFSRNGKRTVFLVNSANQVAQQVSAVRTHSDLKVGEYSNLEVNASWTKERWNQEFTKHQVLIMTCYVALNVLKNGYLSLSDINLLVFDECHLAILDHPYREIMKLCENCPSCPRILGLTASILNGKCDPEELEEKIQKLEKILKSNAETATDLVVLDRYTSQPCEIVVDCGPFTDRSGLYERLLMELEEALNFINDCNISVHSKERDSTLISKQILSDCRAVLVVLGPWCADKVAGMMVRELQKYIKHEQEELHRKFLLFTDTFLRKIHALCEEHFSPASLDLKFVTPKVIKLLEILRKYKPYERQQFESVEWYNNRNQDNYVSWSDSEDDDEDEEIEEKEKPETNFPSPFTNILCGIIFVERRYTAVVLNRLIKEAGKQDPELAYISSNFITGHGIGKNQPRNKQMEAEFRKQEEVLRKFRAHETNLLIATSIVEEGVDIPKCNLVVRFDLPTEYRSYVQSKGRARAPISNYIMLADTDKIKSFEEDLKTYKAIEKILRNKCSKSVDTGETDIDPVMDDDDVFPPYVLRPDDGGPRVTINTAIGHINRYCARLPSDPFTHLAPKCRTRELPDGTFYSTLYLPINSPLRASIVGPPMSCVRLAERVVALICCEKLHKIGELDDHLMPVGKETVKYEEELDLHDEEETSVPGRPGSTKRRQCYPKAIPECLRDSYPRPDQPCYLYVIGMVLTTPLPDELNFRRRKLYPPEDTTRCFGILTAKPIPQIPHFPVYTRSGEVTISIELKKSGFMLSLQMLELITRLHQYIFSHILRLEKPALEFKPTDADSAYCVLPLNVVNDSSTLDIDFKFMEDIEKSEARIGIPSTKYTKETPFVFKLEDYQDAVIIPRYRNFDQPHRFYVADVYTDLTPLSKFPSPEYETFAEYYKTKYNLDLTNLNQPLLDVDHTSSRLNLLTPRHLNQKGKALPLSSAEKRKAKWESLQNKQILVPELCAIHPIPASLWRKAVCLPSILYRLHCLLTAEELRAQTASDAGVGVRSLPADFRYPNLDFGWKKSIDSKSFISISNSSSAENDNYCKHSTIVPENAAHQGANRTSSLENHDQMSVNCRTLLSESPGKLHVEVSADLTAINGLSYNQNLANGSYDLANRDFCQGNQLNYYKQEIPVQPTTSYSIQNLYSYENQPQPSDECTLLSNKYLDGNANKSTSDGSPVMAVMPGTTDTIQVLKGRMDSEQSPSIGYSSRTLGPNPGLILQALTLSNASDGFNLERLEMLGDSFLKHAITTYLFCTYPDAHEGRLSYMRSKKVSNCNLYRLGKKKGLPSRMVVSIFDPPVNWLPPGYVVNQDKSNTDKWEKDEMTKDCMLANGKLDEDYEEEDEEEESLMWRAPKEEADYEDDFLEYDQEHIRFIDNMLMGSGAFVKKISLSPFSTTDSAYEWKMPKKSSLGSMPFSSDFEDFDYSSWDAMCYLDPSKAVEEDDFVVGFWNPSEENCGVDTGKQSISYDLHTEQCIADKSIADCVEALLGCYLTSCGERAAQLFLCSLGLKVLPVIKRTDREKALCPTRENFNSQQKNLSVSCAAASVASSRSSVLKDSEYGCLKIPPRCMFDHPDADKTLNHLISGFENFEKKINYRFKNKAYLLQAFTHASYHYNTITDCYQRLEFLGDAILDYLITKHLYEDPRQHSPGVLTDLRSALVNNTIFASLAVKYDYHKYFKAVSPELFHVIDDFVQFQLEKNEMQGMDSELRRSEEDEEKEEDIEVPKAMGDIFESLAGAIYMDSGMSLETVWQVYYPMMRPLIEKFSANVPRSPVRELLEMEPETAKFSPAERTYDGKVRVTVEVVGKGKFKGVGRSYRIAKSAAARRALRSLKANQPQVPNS

Row | SMILES | z-score
1 | O=C(NCc1ccccc1)c1cc2sccc2s1 | 3.86 (active)
2 | O=C1C(=O)N(CCCn2ccnc2)C(c2ccncc2)/C1=C(\O)c1ccc(Cl)cc1 (stereo not given) | 1.19
3 | Cc1cc(C)c(C#N)c(Nc2cccc(Br)c2)n1 | 0.66
4 | O=C(CSCc1c(F)cccc1Cl)NCc1ccc2c(c1)OCO2 | 1.3
5 | COc1ccc(S(=O)(=O)N2CCCCC2)cc1Br | 4.32 (active)
6 | CCOC(=O)c1sc2ccccc2c1N | 0.22
7 | Cc1cc(C)cc(N2CC(C)Cn3c2nc2c3c(=O)n(CC(=O)O)c(=O)n2C)c1 (stereo not given) | -0.04
8 | CCOC(=O)c1sc(SC(C)C)c2c1CC(C)(C)CC2=O | -1.12
9 | CC(C)(C)c1ccc(-c2cc(NC(=O)c3ccc(Cl)cc3)n[nH]2)cc1 | 1.49
10 | Cc1nn(-c2ccc(N3CCOCC3)nn2)c(=O)c2ccccc12 | -0.81
11 | COc1ccc(-c2nn3c(-c4ccccc4)nnc3s2)cc1OC | -0.95
12 | CCOC(=O)C1=C(C)NC2=C(C(=O)c3ccccc32)C1c1cccc(F)c1 (stereo not given) | -1.25
13 | COC(=O)c1scc(C)c1NC(=O)C1=Cc2cc(Cl)ccc2OC1 | -0.31
14 | O=[N+]([O-])c1cccc(C2CC(c3ccccc3)=Nc3ccccc3S2)c1 (stereo not given) | -1.81
15 | Cc1c(Br)c([N+](=O)[O-])nn1CC(=O)NCCCn1ccnc1 | -0.68
16 | COc1ccc(-c2c(C)nn3c2N=C(c2ccccc2)CC3c2ccco2)cc1 (stereo not given) | -0.12
17 | CCN(C(=S)Nc1c(C)cccc1C)c1ccccc1 | 3.03 (active)
18 | CSc1sc(C(=O)c2ccc(Cl)cc2)c2c1C(=O)CCC2 | -1.08
19 | CC(C)NC(=O)NNc1cc(N(C)C)c(C#N)c(N(C)C)n1 | -3.01
20 | COC(=O)C1=C(C)NC2=C(C(=O)CC(C)(C)C2)C1c1cc(Cl)c(O)c(OC)c1 (stereo not given) | 3.12
21 | O=C(c1cccn1-c1ccc(F)cc1)C(F)(F)F | -0.2
22 | Cc1ccc(N2CC(=O)N(/N=C/c3ccc4c(c3)OCO4)CC2=O)cc1 | 3.3 (active)
23 | C=CCOc1ccc(C(=O)N(Cc2ccc(OC)cc2)C2CCS(=O)(=O)C2)cc1 (stereo not given) | 1.67
24 | CC(=O)Nc1cc(Sc2ccc(C)cc2)c(F)cc1[N+](=O)[O-] | -0.55

Row | SMILES | z-score
25 | NS(=O)(=O)c1ccc2c(c1)OCCO2 | -0.87
26 | CCC(C)c1ccccc1OCC(O)CN1C(=O)NC(C)(C)C1=O (stereo not given) | 0.96
27 | COc1ccccc1C1CCN(S(=O)(=O)c2ccc(Oc3c(Cl)cccc3[N+](=O)[O-])cc2)CC1 | 1.46
28 | O=C1c2ccc3c4c(ccc(c24)C(=O)N1c1ccccc1)C(=O)N(c1ccccc1)C3=O | -0.71
29 | O=C(Nc1ccc(F)cc1)Nc1nnc(C2CC2)s1 | 0.03
30 | Cc1cc(O)cc(C)c1/C=C1\NC(=O)NC1=O | 0.4
31 | COc1ccc(C2CC(=O)C3=C(C2)Nc2ccccc2NC3c2cccc(Cl)c2)cc1 (stereo not given) | 2.07
32 | Cc1onc(-c2c(Cl)cccc2Cl)c1C(=O)N=S(C)(C)=O | 0.49
33 | CC(=O)c1ccc(OCc2ccc(Cl)c(Cl)c2)c(C)c1O | -0.27
34 | Cc1cc(C)c2c(N)c(-c3n[nH]c(=S)n3C)sc2n1 | -3.29
35 | Cc1nc(-c2cc(C#N)c(SCCNS(=O)(=O)c3ccc(Cl)cc3Cl)nc2C)cs1 | -0.5
36 | CC(=Nc1ccccc1)c1nc(-c2ccccc2)oc1O | 1.37
37 | Cc1ccc(S(=O)(=O)Nc2cccc(CCc3ccccn3)c2)cc1 | -0.8
38 | O=C(O)c1ccc(N2C(=O)CC(N3CCCCC3)C2=O)cc1 (stereo not given) | -0.35
39 | Cc1cccc(C2C3=C(CCCC3=O)N=C3c4ccccc4C(=O)C32)c1 (stereo not given) | 2.43
40 | Cc1oc2cc(Br)c(O)cc2c1C(=O)OC(C)C | 3.81 (active)
41 | N#Cc1ccc(N2CCN(C(=O)c3cc(-c4ccc(Cl)cc4)oc3C(F)(F)F)CC2)cc1 | 0.32
42 | Cc1[nH]nc2c1C(c1ccccc1Cl)C(C#N)=C(N)O2 (stereo not given) | -1.03
43 | O=C(Nc1cc(Cl)cc(Cl)c1)Nc1cnccc1C(F)(F)F | 0.4
44 | Cc1c(C#N)c(NC(=O)c2ccc(Cl)cc2)n(CC2CC2)c1C | 0.46
45 | COc1cccc(/C=N/NC(=O)c2cc(C)nc3ccc(Br)cc23)c1O | 2.93
46 | COc1ccc(-c2cc(C(F)(F)F)nc(SCC(=O)NC3CC3)n2)cc1OC | -0.37
47 | COC(=O)c1ccccc1-c1c2ccc(=O)cc-2oc2cc(O)ccc12 | 7.57 (active)
48 | Nc1cccc2c(S(=O)(=O)N3CCCCC3)cccc12 | -1.6

Row | SMILES | z-score
49 | COc1cc(CN(Cc2ccccc2)C(=S)Nc2c(C)cccc2C)cc(OC)c1OC | 1.24
50 | O=c1ccn(C2CCCO2)c(=O)n1Cc1ccccc1F (stereo not given) | 0.96
51 | CC(C)NC(=S)N/N=C/c1ccn[nH]1 | 3.01 (active)
52 | CCCNC(=O)NNC(=O)Cn1nnc(N2CCOCC2)n1 | 11.9
53 | CCn1c(=O)c2c(n3c(SCC(N)=O)nnc13)-c1ccccc1CC21CCCCC1 | 5.92 (active)
54 | Cc1ccc(-c2cc3nccc(-c4ccccc4O)n3n2)cc1 | 3.02 (active)
55 | O=C(O)CCCC(=O)Nc1ccc2c(c1)OCCO2 | -0.36
56 | CCOC(=O)C1=C(N)Oc2c(Br)cc(Cl)cc2C1C(C#N)C(=O)OCC (stereo not given) | 2.22
57 | Cc1ccc2nsnc2c1S(=O)(=O)N1CCCC1C(=O)O (stereo not given) | -1.03
58 | O=C(NCCC(O)C(=O)O)OCc1ccccc1 (stereo not given) | -1.43
59 | COc1cccc(C2Oc3ccccc3C3CC(c4ccccc4O)=NN32)c1OC (stereo not given) | 6.13
60 | O=C1c2oc3ccccc3c(=O)c2C(c2cccc(O)c2)N1c1ccccn1 (stereo not given) | 3.7 (active)
61 | COC(=O)c1c(C)oc2ccc(N(C(=O)Oc3ccccc3)S(=O)(=O)c3ccccc3)cc12 | -0.23
62 | Nc1nc(COc2ccccc2Cl)ncc1S(=O)(=O)c1ccccc1 | -2.39
63 | COc1cc(C2C3=C(CC(C)(C)CC3=O)Nc3ncnn32)ccc1OC(C)C (stereo not given) | 3.67 (active)
64 | CCCCSc1nnc2c(n1)OC=Nc1ccc(Br)cc1-2 | 1.93
65 | COc1ccc(OCCn2cc(C(=O)C3CC3)c3ccccc32)cc1 | 3.94 (active)
66 | Cc1cc(OCC(=O)O)cc2c1C(=O)CC(C)(C)O2 | 1.97
67 | Cc1cc(-c2ccccc2)n2nc(C)cc2n1 | 0.05
68 | COc1ccc(-n2ncc(C(=O)NCc3c(Cl)cccc3Oc3ccccc3)c2C)cc1 | -2.95
69 | C=CCn1c(Oc2ccccc2Cl)nc2c1c(=O)n(C)c(=O)n2C | 0.6
70 | Cc1sc2nc3n(c(=O)c2c1C)N=C(c1cccs1)CS3 | 1.1
71 | Nc1cccc(-c2cc(-c3ccccc3)nc(-c3cccc(N)c3)n2)c1 | 8.06 (active)
72 | O=C(Nc1cccc2ncccc12)c1sc2ccccc2c1Cl | 0.23

Row | SMILES | z-score
73 | COC(=O)C(C)N(C#N)c1nc(N(C)C)nc(N(C)C)n1 (stereo not given) | 5.93 (active)
74 | CS(=O)(=O)N1N=C(c2c(-c3ccccc3)c3cc(Cl)ccc3[nH]c2=O)CC1c1cccs1 (stereo not given) | 0.27
75 | COC(=O)C(Cc1c[nH]c2ccccc12)NC(=O)CN1CCCCC1 (stereo not given) | 4.61 (active)
76 | COc1cccc(-c2ccc(-c3noc(-c4cccc(OC)c4)n3)c(OC)n2)c1 | 0.01
77 | O=c1oc2cc(S(=O)(=O)N3CCCCC3)ccc2c2ccc(S(=O)(=O)N3CCCCC3)cc12 | 1.67
78 | CCCCOCC1CC2(CC(C)(c3csc(Nc4ccccc4Cl)n3)OC2=O)C(=O)O1 (stereo not given) | 0.26
79 | CSc1ccc(C2C(C(=O)OCC3CCCO3)=C(C)NC3=C2C(=O)CC(C)(C)C3)cc1 (stereo not given) | 0.6
80 | Cc1ccc(N2C(=O)c3oc4ccccc4c(=O)c3C2c2cccnc2)nc1 (stereo not given) | 3.52 (active)
81 | CN(C)C(=O)Nc1ccc(C(C)(C)C)cc1 | 0.46
82 | CC12c3ccccc3C(c3ccccc31)C1C(=O)N(c3ccc(C(=O)O)cc3)C(=O)C12 (stereo not given) | 0.79
83 | CCOC(=O)c1sc(N2C(=O)c3oc4ccccc4c(=O)c3C2c2cccs2)nc1C (stereo not given) | 1.43
84 | CC12CCC(C(=O)O)(CC1=O)C2(C)C (stereo not given) | 2.29
85 | CCn1c(CN2C(=O)CSc3ccccc32)n[nH]c1=S | 0.75
86 | O=C(O)Cc1ccc(-c2ccccc2)cc1 | -0.37
87 | C/C(=N\NS(=O)(=O)c1ccc(Cl)cc1)c1cc(-c2ccccc2)no1 | -0.51
88 | O=C1C2=C(Nc3[nH]c(=O)[nH]c(=O)c3C2c2ccc(F)cc2)c2ccccc21 (stereo not given) | -3.54
89 | COC(=O)c1ccc(S(=O)(=O)NCc2ccccc2)n1C | 1.21
90 | O=c1[nH]c(SCc2ccccc2)nnc1-c1ccccc1 | 0.5
91 | CC(=O)/C(=C\N=S(C)(=O)c1ccc(C)cc1)S(=O)(=O)c1ccc(Cl)cc1 (stereo not given) | -3.56
92 | Cc1ccc(O)c(C2=NN3C(C2)c2cc(Cl)ccc2OC3c2ccncc2)c1 (stereo not given) | -0.01
93 | CCCCCCCCc1ccc(C(=O)O)cc1 | -0.9
94 | CC(C)(C)OC(=O)n1ccc2cc(Br)ccc21 | 3.27 (active)
95 | CC(c1ccccc1)C1C(C#N)=C(N)Oc2n[nH]c(-c3ccccc3)c21 (stereo not given) | -0.54
